# Publication PMC7862700, “An all-to-all approach to the identification of sequence-specific readers for epigenetic DNA modifications on cytosine”
# Legend:
# Assay in all cases: DAPPL (digital affinity profiling via proximity ligation, sequencing); 10 mM Tris-HCl pH 7.5, 50 mM NaCl, 1 mM DTT, 4% glycerol, room temperature, 30 min; GST-TFs on glutathione beads, 16-mer random dsDNA library, 0.1% formaldehyde crosslink after washing; high values mean tight binding
# [1] = molecular target: T1, FLI1 (Homo sapiens, UniProt Q01543 1-452); conditions: protein: recombinant; tags: N-terminal GST; dsDNA, one strand shown
# T1 sequence: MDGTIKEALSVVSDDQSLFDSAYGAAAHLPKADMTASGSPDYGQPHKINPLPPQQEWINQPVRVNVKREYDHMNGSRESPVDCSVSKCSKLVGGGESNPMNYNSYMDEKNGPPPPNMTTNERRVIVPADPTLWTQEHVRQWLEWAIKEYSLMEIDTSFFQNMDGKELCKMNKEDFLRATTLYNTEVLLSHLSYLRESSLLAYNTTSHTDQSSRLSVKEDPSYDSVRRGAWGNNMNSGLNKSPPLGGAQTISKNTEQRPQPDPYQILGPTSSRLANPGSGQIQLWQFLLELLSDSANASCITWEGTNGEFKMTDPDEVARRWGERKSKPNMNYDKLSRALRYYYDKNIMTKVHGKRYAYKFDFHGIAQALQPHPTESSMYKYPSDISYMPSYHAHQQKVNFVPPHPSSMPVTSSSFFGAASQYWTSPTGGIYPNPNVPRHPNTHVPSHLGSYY
# Outline: (§1)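 Binding signal is each hexamer's read frequency for a factor divided by its frequency in the tag-only sample. The factors were GST-fused human transcription factors from yeast, captured on glutathione beads, DNA-barcoded and pooled with that sample. Pools were incubated with 200 nmole of a random double-stranded 16-mer DNA library in Tris/NaCl/DTT/glycerol buffer at room temperature for 30 min, then washed, crosslinked with 0.1% formaldehyde, proximity-ligated with BsaI/T4 ligase (1 h, 37 °C), PCR-amplified and sequenced on an Illumina NextSeq500.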
# [2] = molecular target: T2, ELK1 (Homo sapiens, UniProt P19419 1-428); conditions: protein: recombinant; tags: N-terminal GST; dsDNA, one strand shown
# T2 sequence: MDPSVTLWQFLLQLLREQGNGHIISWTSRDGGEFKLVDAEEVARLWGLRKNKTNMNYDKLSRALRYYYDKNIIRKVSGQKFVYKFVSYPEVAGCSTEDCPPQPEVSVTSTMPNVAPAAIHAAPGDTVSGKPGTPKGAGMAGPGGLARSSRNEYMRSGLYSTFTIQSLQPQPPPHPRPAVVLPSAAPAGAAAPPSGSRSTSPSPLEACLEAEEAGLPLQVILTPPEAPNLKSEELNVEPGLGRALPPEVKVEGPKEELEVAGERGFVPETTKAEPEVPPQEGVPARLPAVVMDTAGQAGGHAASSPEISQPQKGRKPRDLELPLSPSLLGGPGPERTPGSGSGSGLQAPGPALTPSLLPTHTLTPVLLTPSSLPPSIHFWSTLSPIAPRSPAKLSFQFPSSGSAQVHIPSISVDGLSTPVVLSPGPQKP
# Outline: as §1
# [3] = molecular target: T3, GABPA (Homo sapiens, UniProt Q06546 1-454); conditions: protein: recombinant; tags: N-terminal GST; dsDNA, one strand shown
# T3 sequence: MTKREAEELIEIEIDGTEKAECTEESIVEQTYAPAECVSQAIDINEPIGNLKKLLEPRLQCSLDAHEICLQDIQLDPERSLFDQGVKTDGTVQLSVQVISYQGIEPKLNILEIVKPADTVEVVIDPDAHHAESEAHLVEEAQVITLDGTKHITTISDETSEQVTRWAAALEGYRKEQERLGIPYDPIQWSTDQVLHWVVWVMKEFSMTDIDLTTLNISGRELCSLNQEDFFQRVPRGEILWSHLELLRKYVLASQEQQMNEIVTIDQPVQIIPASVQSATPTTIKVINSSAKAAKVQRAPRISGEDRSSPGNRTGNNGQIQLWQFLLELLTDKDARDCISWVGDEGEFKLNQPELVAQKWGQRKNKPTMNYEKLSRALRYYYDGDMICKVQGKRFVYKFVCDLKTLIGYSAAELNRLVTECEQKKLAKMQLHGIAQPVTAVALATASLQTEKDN
# Outline: as §1
# [4] = molecular target: T4, ERG (Homo sapiens, UniProt P11308 1-479); conditions: protein: recombinant; tags: N-terminal GST; dsDNA, one strand shown
# T4 sequence: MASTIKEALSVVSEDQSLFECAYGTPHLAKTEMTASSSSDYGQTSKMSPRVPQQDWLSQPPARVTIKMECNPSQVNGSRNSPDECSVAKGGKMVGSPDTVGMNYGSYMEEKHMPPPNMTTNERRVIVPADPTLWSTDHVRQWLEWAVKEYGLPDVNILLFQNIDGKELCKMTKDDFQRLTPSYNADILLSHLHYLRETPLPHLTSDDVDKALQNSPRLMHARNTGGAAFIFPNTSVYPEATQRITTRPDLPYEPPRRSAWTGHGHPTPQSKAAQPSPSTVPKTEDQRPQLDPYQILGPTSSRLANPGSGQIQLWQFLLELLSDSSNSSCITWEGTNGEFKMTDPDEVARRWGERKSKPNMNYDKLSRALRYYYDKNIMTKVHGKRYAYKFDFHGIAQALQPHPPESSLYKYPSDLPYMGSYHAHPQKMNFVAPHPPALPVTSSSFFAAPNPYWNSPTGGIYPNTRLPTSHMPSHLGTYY
# Outline: as §1
# [5] = molecular target: ELF1 (Homo sapiens, UniProt P32519 1-619); conditions: protein: recombinant; tags: N-terminal GST; dsDNA, one strand shown
# ELF1, sequence (P32519 whole entry): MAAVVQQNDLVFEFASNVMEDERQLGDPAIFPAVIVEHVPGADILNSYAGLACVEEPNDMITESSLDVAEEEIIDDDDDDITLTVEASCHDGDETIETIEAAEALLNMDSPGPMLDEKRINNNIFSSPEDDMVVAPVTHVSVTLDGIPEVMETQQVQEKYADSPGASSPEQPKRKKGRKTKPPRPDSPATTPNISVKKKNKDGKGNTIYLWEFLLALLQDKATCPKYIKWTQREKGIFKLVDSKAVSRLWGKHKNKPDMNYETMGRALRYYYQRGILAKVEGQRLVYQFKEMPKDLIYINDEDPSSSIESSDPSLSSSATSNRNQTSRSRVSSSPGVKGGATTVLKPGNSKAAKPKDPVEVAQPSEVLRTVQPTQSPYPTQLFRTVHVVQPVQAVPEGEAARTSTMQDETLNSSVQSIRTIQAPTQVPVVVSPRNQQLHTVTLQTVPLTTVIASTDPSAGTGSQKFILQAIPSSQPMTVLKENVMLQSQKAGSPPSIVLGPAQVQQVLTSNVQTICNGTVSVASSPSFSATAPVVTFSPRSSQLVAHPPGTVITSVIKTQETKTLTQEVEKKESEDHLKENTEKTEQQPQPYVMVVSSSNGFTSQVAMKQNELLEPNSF
# Outline: as §1
# [6] = molecular target: T5, EHF (Homo sapiens, UniProt Q9NZC4 1-300); conditions: protein: recombinant; tags: N-terminal GST; dsDNA, one strand shown
# T5 sequence: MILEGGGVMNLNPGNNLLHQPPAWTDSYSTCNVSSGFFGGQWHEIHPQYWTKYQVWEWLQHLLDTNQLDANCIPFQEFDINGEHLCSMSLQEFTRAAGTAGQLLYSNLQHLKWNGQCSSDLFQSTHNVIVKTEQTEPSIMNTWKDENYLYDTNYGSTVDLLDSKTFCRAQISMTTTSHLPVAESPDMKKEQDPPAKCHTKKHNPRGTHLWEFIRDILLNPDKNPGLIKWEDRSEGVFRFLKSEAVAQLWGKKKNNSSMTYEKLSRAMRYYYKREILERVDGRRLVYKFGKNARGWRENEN
# Outline: as §1
# [7] = molecular target: SPI1 (Homo sapiens, UniProt P17947 1-270); conditions: protein: recombinant; tags: N-terminal GST; dsDNA, one strand shown
# Outline: as §1
# [8] = molecular target: SPIB (Homo sapiens, UniProt Q01892 1-262); conditions: protein: recombinant; tags: N-terminal GST; dsDNA, one strand shown
# SPIB, sequence (Q01892 whole entry): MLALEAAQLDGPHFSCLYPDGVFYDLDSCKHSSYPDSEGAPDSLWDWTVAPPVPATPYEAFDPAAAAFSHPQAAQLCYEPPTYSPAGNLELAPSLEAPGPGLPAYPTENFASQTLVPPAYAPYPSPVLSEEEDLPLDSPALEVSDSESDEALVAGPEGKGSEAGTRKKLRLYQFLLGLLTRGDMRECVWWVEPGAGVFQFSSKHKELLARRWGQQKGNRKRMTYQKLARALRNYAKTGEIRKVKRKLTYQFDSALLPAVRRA
# Outline: as §1
# [9] = molecular target: T6, ELK3 (Homo sapiens, UniProt P41970 1-407); conditions: protein: recombinant; tags: N-terminal GST; dsDNA, one strand shown
# T6 sequence: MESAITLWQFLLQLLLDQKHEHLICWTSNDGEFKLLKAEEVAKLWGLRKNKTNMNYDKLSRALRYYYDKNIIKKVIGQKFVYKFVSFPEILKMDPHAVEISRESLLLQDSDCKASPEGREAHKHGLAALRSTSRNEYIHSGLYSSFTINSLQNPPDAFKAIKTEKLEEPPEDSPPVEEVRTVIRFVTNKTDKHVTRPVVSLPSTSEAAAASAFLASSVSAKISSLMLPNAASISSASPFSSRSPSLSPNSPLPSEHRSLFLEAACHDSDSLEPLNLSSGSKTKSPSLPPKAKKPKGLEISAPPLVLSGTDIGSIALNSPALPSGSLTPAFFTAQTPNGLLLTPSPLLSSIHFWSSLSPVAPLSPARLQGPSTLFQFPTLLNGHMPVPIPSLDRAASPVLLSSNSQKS
# Outline: as §1
# [10] = molecular target: T7, FEV (Homo sapiens, UniProt Q99581 1-238); conditions: protein: recombinant; tags: N-terminal GST; dsDNA, one strand shown
# T7 sequence: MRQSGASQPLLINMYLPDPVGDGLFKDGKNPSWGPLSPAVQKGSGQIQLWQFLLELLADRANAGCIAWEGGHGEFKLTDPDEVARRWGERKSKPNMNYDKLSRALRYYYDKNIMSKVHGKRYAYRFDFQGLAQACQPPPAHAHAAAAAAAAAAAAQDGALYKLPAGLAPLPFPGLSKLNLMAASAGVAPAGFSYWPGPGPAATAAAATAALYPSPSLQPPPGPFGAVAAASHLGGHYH
# Outline: as §1
# [11] = molecular target: ETV5 (Homo sapiens, UniProt P41161 1-510); conditions: protein: recombinant; tags: N-terminal GST; dsDNA, one strand shown
# ETV5, sequence (P41161 whole entry): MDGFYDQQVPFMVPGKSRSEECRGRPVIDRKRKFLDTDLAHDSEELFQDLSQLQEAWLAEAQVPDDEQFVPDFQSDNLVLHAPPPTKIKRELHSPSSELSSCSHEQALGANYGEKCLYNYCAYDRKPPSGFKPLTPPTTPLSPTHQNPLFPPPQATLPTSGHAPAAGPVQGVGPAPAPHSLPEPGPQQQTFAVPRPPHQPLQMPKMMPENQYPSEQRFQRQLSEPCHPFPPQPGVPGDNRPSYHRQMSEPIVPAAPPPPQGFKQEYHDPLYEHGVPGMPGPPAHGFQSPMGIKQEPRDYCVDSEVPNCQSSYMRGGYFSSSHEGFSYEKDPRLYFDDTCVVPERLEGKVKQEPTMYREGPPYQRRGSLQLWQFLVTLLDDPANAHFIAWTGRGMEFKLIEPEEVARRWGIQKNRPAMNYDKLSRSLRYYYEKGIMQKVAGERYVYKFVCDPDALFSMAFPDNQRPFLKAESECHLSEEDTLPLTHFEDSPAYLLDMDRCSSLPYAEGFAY
# Outline: as §1
# [12] = molecular target: HSF1 (Homo sapiens, UniProt Q00613 1-529); conditions: protein: recombinant; tags: N-terminal GST; chain copies: 3; dsDNA, one strand shown
# HSF1, sequence (Q00613 whole entry): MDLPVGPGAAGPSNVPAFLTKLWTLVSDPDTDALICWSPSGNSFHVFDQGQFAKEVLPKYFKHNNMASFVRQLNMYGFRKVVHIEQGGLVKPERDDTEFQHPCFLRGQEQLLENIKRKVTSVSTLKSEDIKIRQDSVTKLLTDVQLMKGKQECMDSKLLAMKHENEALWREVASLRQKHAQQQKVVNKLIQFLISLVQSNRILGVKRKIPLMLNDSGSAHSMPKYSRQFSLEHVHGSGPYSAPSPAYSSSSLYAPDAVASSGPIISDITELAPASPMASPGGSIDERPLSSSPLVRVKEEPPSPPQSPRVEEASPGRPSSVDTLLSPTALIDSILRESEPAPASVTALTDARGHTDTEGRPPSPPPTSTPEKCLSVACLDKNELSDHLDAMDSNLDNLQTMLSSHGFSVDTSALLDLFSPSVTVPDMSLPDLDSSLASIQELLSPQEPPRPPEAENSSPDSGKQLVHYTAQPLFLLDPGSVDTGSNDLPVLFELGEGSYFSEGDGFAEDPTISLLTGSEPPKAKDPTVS
# Outline: as §1
# [13] = molecular target: T8, SPIC (Homo sapiens, UniProt Q8N5J4 1-248); conditions: protein: recombinant; tags: N-terminal GST; dsDNA, one strand shown
# T8 sequence: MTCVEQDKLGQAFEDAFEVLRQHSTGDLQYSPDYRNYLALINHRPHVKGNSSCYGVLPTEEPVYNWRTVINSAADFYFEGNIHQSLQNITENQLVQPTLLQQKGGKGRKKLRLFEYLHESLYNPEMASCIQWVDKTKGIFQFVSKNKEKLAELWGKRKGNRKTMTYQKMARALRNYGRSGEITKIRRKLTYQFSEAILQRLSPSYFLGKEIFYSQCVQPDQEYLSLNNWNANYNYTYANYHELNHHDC
# Outline: as §1
# [14] = molecular target: ELF4 (Homo sapiens, UniProt Q99607 1-663); conditions: protein: recombinant; tags: N-terminal GST; dsDNA, one strand shown
# ELF4, sequence (Q99607 whole entry): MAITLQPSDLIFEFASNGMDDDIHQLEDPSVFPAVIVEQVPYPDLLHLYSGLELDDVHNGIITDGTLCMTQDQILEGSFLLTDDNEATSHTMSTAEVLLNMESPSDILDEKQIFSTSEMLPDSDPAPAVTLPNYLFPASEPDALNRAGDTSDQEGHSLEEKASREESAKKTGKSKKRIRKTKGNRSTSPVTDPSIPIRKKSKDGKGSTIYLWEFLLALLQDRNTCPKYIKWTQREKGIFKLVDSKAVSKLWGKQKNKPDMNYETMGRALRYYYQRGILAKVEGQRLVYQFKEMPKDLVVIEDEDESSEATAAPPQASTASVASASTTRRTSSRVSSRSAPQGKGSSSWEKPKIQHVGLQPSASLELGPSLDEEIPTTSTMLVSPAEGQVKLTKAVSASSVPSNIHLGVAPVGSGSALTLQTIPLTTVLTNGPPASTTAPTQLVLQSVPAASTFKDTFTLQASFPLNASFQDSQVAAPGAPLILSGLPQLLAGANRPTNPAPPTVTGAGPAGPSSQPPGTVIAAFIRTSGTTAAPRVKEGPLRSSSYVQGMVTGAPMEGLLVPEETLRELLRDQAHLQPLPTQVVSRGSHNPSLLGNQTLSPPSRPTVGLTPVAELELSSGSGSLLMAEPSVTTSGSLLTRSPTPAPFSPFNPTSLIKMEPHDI
# Outline: as §1
# [15] = molecular target: T9, ELK4 (Homo sapiens, UniProt P28324-2 1-405); conditions: protein: recombinant; tags: N-terminal GST; dsDNA, one strand shown
# T9 sequence: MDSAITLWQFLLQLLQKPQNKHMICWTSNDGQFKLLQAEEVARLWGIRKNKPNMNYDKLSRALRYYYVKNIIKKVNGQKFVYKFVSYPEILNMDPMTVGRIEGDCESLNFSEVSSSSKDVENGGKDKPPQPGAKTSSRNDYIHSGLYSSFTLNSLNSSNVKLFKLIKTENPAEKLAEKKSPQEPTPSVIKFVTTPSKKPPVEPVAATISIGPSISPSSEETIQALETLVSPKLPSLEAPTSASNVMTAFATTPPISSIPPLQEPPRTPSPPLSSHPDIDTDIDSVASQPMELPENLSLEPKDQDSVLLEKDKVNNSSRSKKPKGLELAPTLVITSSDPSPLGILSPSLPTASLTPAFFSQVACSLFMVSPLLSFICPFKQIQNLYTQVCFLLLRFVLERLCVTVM
# Outline: as §1
# [16] = molecular target: T10, ETV2 (Homo sapiens, UniProt O00321 1-342); conditions: protein: recombinant; tags: N-terminal GST; dsDNA, one strand shown
# T10 sequence: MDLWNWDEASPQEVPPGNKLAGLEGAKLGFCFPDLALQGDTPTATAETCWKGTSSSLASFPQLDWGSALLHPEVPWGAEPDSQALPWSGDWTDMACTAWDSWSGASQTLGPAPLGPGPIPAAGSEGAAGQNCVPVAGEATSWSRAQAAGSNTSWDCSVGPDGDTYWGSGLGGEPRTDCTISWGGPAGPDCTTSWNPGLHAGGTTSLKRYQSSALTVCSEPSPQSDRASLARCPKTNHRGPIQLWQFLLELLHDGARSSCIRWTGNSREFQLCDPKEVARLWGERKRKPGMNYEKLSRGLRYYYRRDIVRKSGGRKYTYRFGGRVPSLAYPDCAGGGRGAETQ
# Outline: as §1
# [17] = molecular target: T11, ELF3 (Homo sapiens, UniProt P78545 1-371); conditions: protein: recombinant; tags: N-terminal GST; dsDNA, one strand shown
# T11 sequence: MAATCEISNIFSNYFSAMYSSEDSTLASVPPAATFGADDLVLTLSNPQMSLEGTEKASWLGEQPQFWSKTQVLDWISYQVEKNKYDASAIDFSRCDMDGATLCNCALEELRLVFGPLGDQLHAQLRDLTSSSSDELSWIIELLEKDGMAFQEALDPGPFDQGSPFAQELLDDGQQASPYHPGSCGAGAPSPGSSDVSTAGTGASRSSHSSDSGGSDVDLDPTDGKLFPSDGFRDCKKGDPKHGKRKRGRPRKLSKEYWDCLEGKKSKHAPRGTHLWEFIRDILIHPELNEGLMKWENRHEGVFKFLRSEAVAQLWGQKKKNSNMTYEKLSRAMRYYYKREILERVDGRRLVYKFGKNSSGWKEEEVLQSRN
# Outline: as §1
# [18] = molecular target: CRX (Homo sapiens, UniProt O43186 1-299); conditions: protein: recombinant; tags: N-terminal GST; dsDNA, one strand shown
# CRX, sequence (O43186 whole entry): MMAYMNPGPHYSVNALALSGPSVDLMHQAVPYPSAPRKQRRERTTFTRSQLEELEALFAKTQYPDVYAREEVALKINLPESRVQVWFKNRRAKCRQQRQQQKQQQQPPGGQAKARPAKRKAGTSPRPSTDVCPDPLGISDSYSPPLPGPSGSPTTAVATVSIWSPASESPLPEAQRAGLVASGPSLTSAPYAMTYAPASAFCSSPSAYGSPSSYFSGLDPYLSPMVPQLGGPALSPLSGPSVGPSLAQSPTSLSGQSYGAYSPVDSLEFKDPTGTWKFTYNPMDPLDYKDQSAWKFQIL
# Outline: as §1
# [19] = molecular target: ETV1 (Homo sapiens, UniProt P50549 1-477); conditions: protein: recombinant; tags: N-terminal GST; dsDNA, one strand shown
# ETV1, sequence (P50549 whole entry): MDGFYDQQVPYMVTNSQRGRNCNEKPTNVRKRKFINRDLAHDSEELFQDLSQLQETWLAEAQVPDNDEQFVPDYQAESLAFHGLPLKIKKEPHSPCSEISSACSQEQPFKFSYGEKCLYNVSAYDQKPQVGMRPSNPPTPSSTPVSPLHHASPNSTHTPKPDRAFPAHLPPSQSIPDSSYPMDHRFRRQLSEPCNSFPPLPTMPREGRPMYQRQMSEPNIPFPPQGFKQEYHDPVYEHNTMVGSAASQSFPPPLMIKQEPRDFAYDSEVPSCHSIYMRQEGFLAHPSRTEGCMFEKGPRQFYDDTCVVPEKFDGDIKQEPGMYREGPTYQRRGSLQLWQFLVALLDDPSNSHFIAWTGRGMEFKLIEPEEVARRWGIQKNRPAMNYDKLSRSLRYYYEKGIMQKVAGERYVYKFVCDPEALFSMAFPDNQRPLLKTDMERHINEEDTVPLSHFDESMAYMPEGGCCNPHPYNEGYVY
# Outline: as §1
sequence,measurement,setting,value
ATCCGA,binding signal,[1],"1.1 fold enrichment (6-mer frequency, TF over GST control)"
same,binding signal,[2],"1.17 fold enrichment (6-mer frequency, TF over GST control)"
same,binding signal,[3],"1.2 fold enrichment (6-mer frequency, TF over GST control)"
same,binding signal,[4],"1.31 fold enrichment (6-mer frequency, TF over GST control)"
same,binding signal,[5],"1.15 fold enrichment (6-mer frequency, TF over GST control)"
same,binding signal,[6],"1.17 fold enrichment (6-mer frequency, TF over GST control)"
same,binding signal,[7],"1.08 fold enrichment (6-mer frequency, TF over GST control)"
same,binding signal,[8],"1.32 fold enrichment (6-mer frequency, TF over GST control)"
same,binding signal,[9],"1.32 fold enrichment (6-mer frequency, TF over GST control)"
same,binding signal,[10],"1.29 fold enrichment (6-mer frequency, TF over GST control)"
same,binding signal,[11],"1.2 fold enrichment (6-mer frequency, TF over GST control)"
same,binding signal,[12],"1.56 fold enrichment (6-mer frequency, TF over GST control)"
same,binding signal,[13],"1.31 fold enrichment (6-mer frequency, TF over GST control)"
same,binding signal,[14],"1.13 fold enrichment (6-mer frequency, TF over GST control)"
same,binding signal,[15],"1.18 fold enrichment (6-mer frequency, TF over GST control)"
same,binding signal,[16],"1.24 fold enrichment (6-mer frequency, TF over GST control)"
same,binding signal,[17],"1.09 fold enrichment (6-mer frequency, TF over GST control)"
same,binding signal,[18],"2.02 fold enrichment (6-mer frequency, TF over GST control)"
same,binding signal,[19],"1.17 fold enrichment (6-mer frequency, TF over GST control)"
